# Assay outcomes (PubChem BioAssay)
# HSF1 inhib = HSF1 inhibition; NIH3T3-HGL HSE-luciferase, MG132-induced, luminescence 8 h; hits give low values; hit rate 0.77% among 300,000; activity change, negative = inhibition, % at 7.5 µM (by protocol);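 active = more than half of replicate wells show activity change below -50%, luminescence cut by over half; inconclusive = some wells, but at most half, below -50%; inactive = no replicate well below -50%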;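 note: luciferase reports HSF-1 transcriptional activity via heat shock element; 0% = median of DMSO wells and -100% = zero luminescence signal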
# dFosB act-1 = mouse delta FosB homodimer activation. P13346. purified delta FosB, TAMRA-CDK5 oligo fluorescence polarization; percent of positive-control signal above neutral wells. activation, % at 25 µM. hit rate 0.99% among 340,000. AID 493131;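 active = mean activation above about 17%, with every replicate also reaching it, limit read from the data, passing the limit was not always enough; inconclusive = only one of the two conditions met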
# Target sequence (P13346 whole entry, looked up): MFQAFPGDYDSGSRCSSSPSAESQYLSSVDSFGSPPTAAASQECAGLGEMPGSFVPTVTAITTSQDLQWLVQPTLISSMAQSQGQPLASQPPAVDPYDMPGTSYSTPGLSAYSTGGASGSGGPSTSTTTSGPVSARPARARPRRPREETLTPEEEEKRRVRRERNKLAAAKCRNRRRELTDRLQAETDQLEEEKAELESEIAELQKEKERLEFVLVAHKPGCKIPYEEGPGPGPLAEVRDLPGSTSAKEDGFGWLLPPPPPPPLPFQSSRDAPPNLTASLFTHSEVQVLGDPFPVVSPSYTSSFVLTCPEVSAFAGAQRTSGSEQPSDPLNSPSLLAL
# MPTP inh = permeability transition pore inhibition; AID 602449; hit rate 1.4% among 360,000; isolated mouse mitochondria, Ca2+ swelling absorbance, 30 min; inhibition, % at 10 µM;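 active = inhibition of 50% or more, scaled per plate between neutral and stimulator controls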;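 note: 0% = DMSO wells given calcium and 100% = 1 mM EGTA wells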
# HSP90 refold inh = blocks HSP90-mediated luciferase refolding in reticulocyte lysate | Rabbit reticulocyte lysate, luciferase refolding luminescence, 3 h | inhibition, % at 5.6 µM | hit rate 0.91% among 290,000 | AID 1789;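 active = inhibition above the screen-wide mean plus 3 SD, computed separately per campaign, cut at about 16% in these data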;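 note: 0% = DMSO wells and 100% = 60 µM geldanamycin wells; inhibitors lower the luminescence because luciferase stays unfolded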
# HSF-1 act = increases HSF-1 driven luciferase reporter signal | hit rate 1.7% among 300,000 | activation, % at 9 µM | NIH3T3-HGL HSF-1 luciferase reporter, MG132, 8 h; 100% = twice DMSO control signal | AID 504408;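 active = mean replicate activation of at least 50% with a set share of replicates each reaching 50%; inconclusive = only one of those two conditions met; inactive = mean below 50% and too few replicates reaching it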;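 note: 0% = median of the neutral control wells and 100% = twice that signal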
# Platelet DG rel = modulates dense granule release in human platelets; human platelet-rich plasma, SFLLRN dense granule ATP release, luminescence; inhibition, %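 (compounds screened at 7.5 µM in platelet-rich plasma)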; hit rate 0.22% among 300,000;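 active = mean replicate score, as percent of positive control, at or above 50; inconclusive = mean below 50 but at least one replicate at or above 50; inactive = mean and every replicate below 50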
# dFosB act-2 = delta FosB (mouse) homodimer activation. shares compounds with dFosB act-1. purified delta FosB, TAMRA-CDK5 oligo fluorescence polarization; normalised: neutral wells 0, positive control 100. activation, % at 24.9 µM. 2,400 tested, under 10 active;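 active = highest replicate activation at or above 34% and every replicate reaching that threshold; inconclusive = meets only one of the two criteria; inactive = meets neither criterion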;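 note: higher polarization means more probe DNA bound by delta FosB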
# Rh123 counter = membrane potential counter-screen of mitochondrial pore inhibitors. AID 624504. inhibition, % at 10 µM. shares compounds with MPTP inh. hit rate 78% among 5,000. isolated mitochondria, Rhodamine 123 fluorescence; in the data active = inhibition above about 22%;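 note: 0% = DMSO vehicle and 100% = positive control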
# MPTP swell DR = dose response confirmation of mitochondrial permeability transition pore inhibitors; shares compounds with MPTP inh; isolated mitochondria swelling, absorbance; IC50, µM; hit rate 58% among 780; AID 651561; in the data active = IC50 below about 20 µM
# MPTP counter DR = MPTP inhibitor counter-screen activity, dose response; shares compounds with MPTP inh; isolated mitochondria counterscreen, fluorescence read-out; IC50, µM; hit rate 49% among 780; in the data active = IC50 below about 80 µM
# The depositor's hits bear a star; i = inactive; ? = inconclusive; . = not tested or not shown. Compounds with a hit are over-represented: about 4.9% of the library has one in this group of screens.
SMILES,HSF1 inhib,dFosB act-1,MPTP inh,HSP90 refold inh,HSF-1 act,Platelet DG rel,dFosB act-2,Rh123 counter,others
Cc1cc([N+](=O)[O-])ccc1NC(=O)Nc1ccc(F)cc1F,-2.1,24.4*,97.5*,-4.4,-12.7,2.3,1.9,78.5*,
Cc1ccc2nc3c(c(N)c2c1)CCN3C,0.6,17.6*,-0.2,1.3,-15.2,7.2,0.2,.,
NCCCCc1ccc2ccc3cccc4ccc1c2c34,.,31.9*,88.8*,.,.,.,0.6,-15.4,MPTP swell DR=6.16*;MPTP counter DR=53.3*
O=[N+]([O-])c1cccc(-c2ccc3nnc(SCc4cccnc4)n3n2)c1,.,-2.2,1.3,.,.,.,.,.,
COc1ccc2[nH]cc(CCNC(=O)C3CC(=O)N(c4ccc(Cl)cc4)C3)c2c1 (configuration not stated),4.2,-4.0,0.3,1.5,-8.8,11.1,.,.,
Cc1ccc(C)c(NC(=O)CCC(=O)N2CCOc3ccccc32)c1,-0.4,-2.5,-1.3,2.1,13.1,-6.5,.,.,
Oc1ccc(Cl)cc1-c1cc(-c2cccc(Br)c2)n[nH]1,4.3,45.7*,89.1*,0.3,2.5,8.6,-0.5,68.1*,
COc1ccc(COCC(O)CN2CCC(CN3C(=O)c4cccc5cccc(c45)C3=O)CC2)cc1OC (configuration not stated),3.1,27.6*,90.2*,2.5,7.2,2.7,5.3,18.1,MPTP swell DR=6.33*;MPTP counter DR=46.1*
CC1(C(=O)NS(=O)(=O)c2ccc3c(c2)CCO3)CCN1C(=O)CCC1CCCC1 (configuration not stated),.,.,-0.3,.,.,.,.,.,
N#CC1=C(N)N2C(=C(C#N)C1c1cccc(Br)c1)Nc1ccccc12 (configuration not stated),-2.4,26.9*,85.5*,1.9,-1.6,-7.9,-0.7,55.1*,
NNC(=O)c1snnc1-c1ccccc1,-2.5,-3.0,-0.5,-2.3,-3.5,-0.9,.,.,
Cc1cc(Cl)ccc1NC(=S)NCCC(c1ccccc1)c1ccccc1,3.8,1.6,99.6*,1.2,-4.0,3.5,.,97.2*,
CC1CCCN(CCOCCOc2ccc(Cl)cc2Br)C1 (configuration not stated),2.8,-7.7,59.4*,1.8,6.1,3.3,.,1.0,MPTP swell DR=i;MPTP counter DR=>80
CN1CCN(c2ccc(-c3cccc(NC(=O)COc4ccc(Cl)cc4Cl)c3)nn2)CC1,-54.4*,28.4*,74.4*,.,-60.0,-9.0,0.8,-16.1,MPTP swell DR=18.9*;MPTP counter DR=>80
Cc1cccc(NC(=O)Cn2cc(C(=O)C3CC3)c3ccccc32)c1C,-1.4,21.2*,56.5*,4.2,-1.8,10.1,1.8,51.2*,
O=C1CN(C(=O)NCC(=O)N[C@@H](C(=O)O)c2ccccc2)c2ccccc2N1,3.1,-1.9,-1.7,-1.8,-13.2,1.4,.,.,
O=C(NCc1ccccc1)c1c[nH]c2ccc(S(=O)(=O)Nc3ccc4c(c3)OCCO4)cc2c1=O,-12.0,-4.1,4.6,3.8,-12.7,-1.3,.,.,
COc1cccc(CNC(=O)[C@@H]2CCCN2C(=O)[C@@H]2CCCN2C(=O)c2c(F)cccc2F)c1,.,.,-0.4,.,.,.,.,.,
O=C(/C=C/c1cccc([N+](=O)[O-])c1)OCC(=O)N1CCCCC1,.,.,-0.4,.,.,.,.,.,
CS(=O)(=O)NCCCCNc1ccc(C(F)(F)F)cc1[N+](=O)[O-],-4.0,1.5,1.1,-0.7,-0.3,8.8,.,.,
COc1ccc(NC(=O)c2cc(-c3cc(Cl)ccc3C)n[nH]2)cn1,.,.,2.2,.,.,.,.,.,
S=C(NCCSCc1c(Cl)cccc1Cl)Nc1ccccc1,.,-3.6,79.3*,3.0,.,-10.7,.,86.2*,
Cn1c(=O)oc2cc(S(=O)(=O)N3CCCC3)ccc21,-8.9,-1.9,-0.3,-1.0,-10.6,0.3,.,.,
O=C(C1CCN(S(=O)(=O)c2ccc(F)cc2)CC1)N1CCCC(C(F)(F)F)C1 (configuration not stated),-6.7,-2.7,-0.8,.,-12.5,-4.6,.,.,
COc1ccc2sc(N(CCCN(C)C)C(=O)c3ccc(S(=O)(=O)N4CCc5ccccc5C4)cc3)nc2c1,-10.2,32.6*,86.3*,.,-18.9,-0.6,0.7,-19.4,
SMILES,HSF1 inhib,dFosB act-1,MPTP inh,HSP90 refold inh,HSF-1 act,Platelet DG rel,dFosB act-2,Rh123 counter,others
Cc1ccc(OCc2nnc(SCC(=O)Nc3sc(C)c(C)c3C#N)n2C)cc1,-7.3,26.4*,2.4,-0.2,-4.7,1.2,-0.2,.,
COc1ccccc1CC(=O)Nc1ccc([N+](=O)[O-])cc1O,7.7,24.0*,53.7*,3.1,-1.4,-4.5,-6.3,81.8*,
O=C(NN1C(=O)/C(=C\c2cccnc2)SC1=S)C(c1ccccc1)c1ccccc1,-3.1,-3.4,4.9,-3.6,2.0,14.7,.,.,
O=C(NC(NC(=S)Nc1c(Cl)cccc1Cl)C(Cl)(Cl)Cl)OCc1ccccc1 (configuration not stated),.,16.3*,100.3*,-0.1,.,-6.2,5.5,67.2*,
Cc1nc2ccccn2c1C(=O)CSc1ccc(Cl)cc1Cl,2.5,49.8*,72.3*,0.1,-24.1,-0.5,0.8,4.0,
N#C/C(=C(/O)c1ccc(Cl)c([N+](=O)[O-])c1)c1nc2ccccc2[nH]1,-11.1,42.3*,78.3*,-3.7,-14.7,10.7,1.9,80.6*,
O=C(Nc1ccc2c(c1)CCC2)c1ccc(Br)o1,21.3,-4.9,1.3,5.5,39.0,5.9,.,.,
O=C(CSc1nc2ccc(Cl)cc2[nH]1)NCCc1ccc(Cl)cc1,17.2,2.1,68.8*,-1.4,14.0,-3.8,.,59.8*,
CC1Cc2ccccc2N1C(=O)C(C)n1cc(C(F)(F)F)cc(Cl)c1=O (configuration not stated),.,-0.4,-0.1,.,.,.,.,.,
O=C([C@H]1O[C@@H](n2ccc(=O)[nH]c2=O)[C@H](O)[C@@H]1O)N1CCC(F)(F)CC1,.,.,0.5,.,.,.,.,.,
Cc1ccccc1COc1cccc(/C=N/NC(=O)c2nnn(-c3nonc3N)c2C)c1,0.4,24.4*,0.2,-1.6,-13.2,-3.8,-0.1,.,
CCOC(=O)c1sc(NC(=O)Nc2ccc(Cl)cc2)cc1C,6.7,24.1*,116.2*,-2.8,-8.5,-2.2,-0.4,46.7*,
CC(C)(C)c1ccc(NC(=O)Nc2ccc(OCC(=O)N3CCOCC3)cc2)cc1,14.6,2.1,1.9,3.7,41.3,-8.5,.,.,
